The structures appear in SMILES notation. Where “and” joins values, the source holds several entries; their conditions need not be identical. Equal values may be shown once. In all, about 1,100 compounds went through this assay and about 390 (35%) were called active. Not shown: some 30% with an inconclusive outcome. The list shows a part of the results. Unmarked numbers belong to inactive results. The call rests on the fitted dose curve; in most records, active means well fitted inhibition curve with a large enough effect; inconclusive means small, poorly fitted or top-dose-only effect; inactive means flat fitted curve, though single readings scatter.

We go through 54 compounds from PubChem BioAssay AID651597 (National Center for Advancing Translational Sciences (NCATS), 2012).
On the % scale 0 is the no-effect control and ±100 the full control effect; potency means the concentration at half of the fitted maximal effect.

In the experiment the target is Luciferin 4-monooxygenase (Photinus pyralis) (UniProt P08659). The experiment is described as follows: qHTS of Nrf2 Activators: Hit Validation in Secondary FLuc Assay. Further: nearly all actives have a fitted effect of over 65% in size. The note with it: firefly luciferase inhibition counter-screen, luminescence; series mostly up to 57.5 µM; activity, negative = inhibition: at the top concentration. The source says:
Many diseases have some form of oxidative stress injury and ties to inflammation, causing a host of problems for the patient. The antioxidant response element (ARE) plays an important role in alleviating the harmful effects of oxidative stress. The antioxidant response element (ARE) is a transcriptional regulatory element involved in the activation of genes coding for a number of antioxidant proteins and detoxifying enzymes. These enzymes work in concert to protect tissues from oxidative insults and chemical toxicities in human hepatocytes and immune cells. The protective effects of ARE activation are primarily triggered through Nrf2 (NF-E2-related factor) binding to and activating AREs. It is known that Nrf2 controls the production of over 250 antioxidant and detoxification proteins (Hu et al., 2006), thereby protecting tissues by increasing cellular antioxidant content and suppressing inflammatory signaling pathways. The transcription factor Nrf2 is a central link between oxidative chemicals, such as phenolic antioxidants and electrophilic compounds, and the activation of ARE. Nrf2 levels are constitutively low as a consequence of its interaction with Keap1, which targets its degradation (Zipper and Mulcahy, 2002). Electrophiles react with key cysteine residues in Keap1, releasing Nrf2 and allowing its translocation to the nucleus. Once within the nucleus, Nrf2 complexes with coactivators such as p300, and binds to the AREs to induce gene transcription of cytoprotective enzymes, resulting in the prevention of toxicity. Activation of Nrf2 protects tissues by increasing cellular antioxidant content and suppressing inflammatory signaling pathways. Identifying novel and potent Nrf2 activators by using the AREc32 cell line to detect ARE activation by small molecules will lead to the identification and development of probes to study protective pathways in multiple tissues. These specific probes are essential to study the ARE pathway, and eventually to determine whether this pathway does activate genes that could protect against a host of diseases, including cardiovascular diseases, obesity, diabetes, Alzheimer's, and Parkinson's disease.
This project's aim is to identify novel and potent Nrf2 activators by using the AREc32 cell line to detect ARE activation by small molecules, which will lead to the identification and development of probes to study the ARE pathway. In this counter assay, we aim to identify false positive as identified from this primary assay using an FLuc assay with an inhibiting read-out.
NIH Chemical Genomics Center [NCGC]
NIH Molecular Libraries Probe Centers Network [MLPCN]
Assay Submitter (PI): Curtis Klaassen, University of Kansas Medical Center
Assess whether an activator in the primary assay potentially causes such activation by inhibitor-induced stabilization of the firefly luciferase reporter enzyme by determining whether it inhibits firefly luciferase in the presence of Km concentrations of its substrates (ATP and D-luciferin).
As for `CCC1C/C(=C/c2cccs2)C(=O)/C(=C/c2cccs2)C1` (centres undefined), the “activity, negative = inhibition” value is -23.6%. As for `Cc1ccc(NC(=O)c2ccc([N+](=O)[O-])s2)cc1S(=O)(=O)N1CCOCC1`, the “activity, negative = inhibition” value was -3.39%. With `Cc1cccc(NC(=O)C2CC(=O)N/C(=N/N=C/c3ccco3)S2)c1` (centres undefined), the “activity, negative = inhibition” value is -25.3%. In the case of `O=[N+]([O-])c1ccccc1C=NNc1ccccc1`, the Potency was 2.69 µM (active).

In the case of `Cc1ccc2nc(N(CCN(C)C)C(=O)/C=C/c3cccs3)sc2c1`, the “activity, negative = inhibition” value is -22.7%. For `O=C(/C(C=Nc1ccc(F)cc1)=C(/O)c1ccco1)C(F)(F)F`, the Potency was 10.7 µM (active). Consider `CC(=O)Cn1nnc2sc(-c3ccccc3)cc2c1=O`, for which the Potency is 6.01 µM (active) and 5.36 µM (active). Take `O=C(Nc1cc(Br)ccc1O)c1cnn2c(C(F)F)cc(C3CC3)nc12`: the “activity, negative = inhibition” value is -21.9%. In the case of `N#C/C(=C\c1ccccc1)c1ccccn1`, the Potency was 9.53 µM (active).

On to `O=c1oc(CCO)cc2ccc(C#Cc3ccsc3)cc12`, for which the Potency is 2.69 µM (active).

As to `Cc1ccc(C)c(NC(=S)c2nc3ccccc3s2)c1`, the Potency was 10.7 µM (active). With `CS/C(=C\C(=O)c1ccco1)Nc1ccccc1Cl`, the Potency was 2.69 µM (active). Still for that read-out and setting: to `S=C(NNc1ccc2ccccc2c1)NC1CCCCC1` belongs 6.75 µM (active).

In the case of `Cc1cc(NCc2ccco2)n2c(nc3ccccc32)c1C#N`, the “activity, negative = inhibition” value was -6.56%. Take `CC(C)(C)SCCNC(=O)/C=C/c1cccc([N+](=O)[O-])c1`: the “activity, negative = inhibition” value is -23.6%. As to `Cc1ccc(NC(=O)CC2S/C(=N/N=C/c3ccco3)NC2=O)cc1Cl` (centres undefined), the “activity, negative = inhibition” value is -8.08%.

Turning to `C/C(=N\Nc1ccc2nncn2n1)c1ccc(Cl)s1`, the “activity, negative = inhibition” value is -3.88%. `c1coc(-c2cnc3ccccc3n2)c1`: the Potency was 2.69 µM (active). In the case of `O=c1cc(-c2ccccc2)oc2ccc(Cl)cc12`, the Potency is 0.849 µM (active). As for `C1=C(c2ccc(-c3ccccc3)cc2)Nc2ncnn2C1c1ccco1` (centres undefined), the Potency is 10.7 µM (active). As for `c1ccc(-c2nnc(-c3ccccc3)o2)cc1`, the Potency was 1.9 µM (active). With `O=C(Nc1nccc(-c2cccs2)n1)c1cccs1`, the Potency was 10.7 µM (active). As for `Cc1ncc(N=Nc2ccccc2)c(-c2ccccc2)n1`, the “activity, negative = inhibition” value was -19.4%. The same measure, in the same setting: in the case of `O=C(Nc1ccc2c(c1)C(=O)NC2=O)c1cccc(C(F)(F)F)c1` it was 1.88%.

Consider `O=C(Nc1ccc(F)cc1F)c1cc(-c2ccco2)nc2ccccc12`, for which the Potency was 6.75 µM (active). Regarding `CCOc1ccsc1C(=O)NNC(=O)c1ccco1`, the “activity, negative = inhibition” value is 4.68%. `O=C(Nc1nnc(-c2cccs2)s1)C1CC1`: the “activity, negative = inhibition” value is -26.1%. For `Cc1nn(C)c(C)c1/C=C(/C(=O)C(C)(C)C)n1cncn1`, the “activity, negative = inhibition” value is -4.22%. For `Cc1ccc2ccc(C3C(=O)c4ccccc4C3=O)nc2c1`, the Potency is 0.269 µM (active). As to `COc1cc(-c2noc(-c3cccs3)n2)cc(OC)c1OC`, the “activity, negative = inhibition” value is -29%. The same measure, in the same setting: in the case of `Nc1c(Cl)c(Cl)nc(C(=O)N/N=C/c2ccco2)c1Cl` it was -5.24%. On to `Clc1cccc(Cc2c(-c3ccccc3)nc3c4ccccc4ccn23)c1`, for which the Potency was 6.01 µM (active). Turning to `O=C(NCc1ccco1)c1cc(=O)c2ccccc2o1`, the “activity, negative = inhibition” value is 0.0894%. With `N#C/C(=C(/O)c1ccco1)c1nc2ccccc2s1`, the Potency was 2.39 µM (active) and 2.69 µM (active).

Consider `c1ccc(-c2ccc3c(c2)NC(C2Nc4cc(-c5ccccc5)ccc4O2)O3)cc1` (centres undefined), for which the “activity, negative = inhibition” value was 1.75%. For `COc1ccc([C@H]2Cc3cccc(O)c3C(=O)O2)cc1O`, the “activity, negative = inhibition” value is 0.428%. With `O=C(/C(C=Nc1cccc(C(F)(F)F)c1)=C(/O)c1ccco1)C(F)(F)F`, the Potency is 13.5 µM (active). On to `Cc1sc(NC(=S)NC(=O)c2ccco2)c(C(N)=O)c1C`, for which the Potency was 1.2 µM (active).

With `c1ccc(N2CC3COc4ccccc4C3=N2)cc1` (centres undefined), the Potency is 4.26 µM (active).

As to `O=C(Oc1cccc(-c2cnc3ccccc3n2)c1)c1ccco1`, the Potency is 10.7 µM (active).

As to `Cc1c(Nc2nc3ccccc3n3cnnc23)cccc1[N+](=O)[O-]`, the “activity, negative = inhibition” value was 0.0637%.

Turning to `COc1ccc(S(=O)(=O)N2CCN(C(=O)c3ccc([N+](=O)[O-])o3)CC2)cc1`, the “activity, negative = inhibition” value was 8.39%. On the same count and under the same terms, in the case of `C=CCSc1nccc(-c2cc(Cl)sc2Cl)n1` it was -29.5%. For the compound `COCCNC(=O)c1ccc(-n2c(-c3ccccc3)cc3c2CCC(C)C3)cc1` (centres undefined), the “activity, negative = inhibition” value was -5.53%. For `COC(=O)c1ccccc1NC(=O)c1cccs1`, the “activity, negative = inhibition” value is -1.86%. As to `Cc1ccc(NC(=O)/C=C/c2ccc([N+](=O)[O-])s2)cc1`, the “activity, negative = inhibition” value is -2.01%. In the case of `O=C(Nc1cc(Cl)ccc1-n1cncn1)c1ccco1`, the “activity, negative = inhibition” value is -2.78%. Regarding `O=C1N/C(=N\N=C\c2ccco2)SC1Cc1ccccc1[N+](=O)[O-]` (centres undefined), the “activity, negative = inhibition” value was -29.9%. Regarding `COc1ccc(N(CCCN2C(=O)c3cccc4cccc(c34)C2=O)C(=O)c2ccncc2)cc1`, the “activity, negative = inhibition” value is -1.09%. For the compound `N#Cc1cccn1-c1nccc(-c2cccs2)n1`, the Potency was 12 µM (active). The same measure, in the same setting: to `CC(=O)Nc1ccc2nc(NC(=O)c3ccco3)sc2c1` belongs 2.39 µM (active). For the compound `OCC1OC(n2cnc3c(NCc4ccccc4O)ncnc32)C(O)C1O` (centres undefined), the “activity, negative = inhibition” value is -0.396%.

In the case of `O=C(Nc1nnc(-c2cccs2)s1)c1cccc(F)c1`, the Potency is 2.39 µM (active). For `O=C(Nc1ccc(F)cc1)c1nsc(Cl)c1Cl`, the Potency is 1.69 µM (active).
